COUP-TFII inh = inhibitors of human COUP-TFII (NR2F2). P24468. HEK293T NGFI-A luciferase reporter, luminescence. inhibition, % at 8.6 µM. 370,000 tested, 0.7% active. AID 686940;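 active means inhibition above a per-plate cutoff, mean inhibition of test wells between control levels plus 3 SD, cut at about 38% in these data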;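 further: cells cotransfected with COUP-TFII expression vector driving the NGFI-A reporter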
NCOA2 inhibitor = inhibits human steroid receptor coactivator 2 | Q15596 | HEK293 GAL4-SRC2 luciferase reporter, luminescence | inhibition, % at 9 µM | 370,000 tested, 0.17% active | AID 651957;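 active means inhibition above the mean inhibition of all tested compounds plus 3 SD, set per campaign, cut at about 52% in these data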
GalR3 antag = blocks the human galanin receptor 3 | HEK293 GalR3-CNG cAMP membrane potential fluorescence; galR3 body fused to GalR1 C-terminus | inhibition, % at 3 µM | 360,000 tested, 0.44% active | AID 651719;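 active means inhibition above the screen-wide average plus 3 SD, cut at about 13% in these data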;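 further: forskolin and galanin both at EC90 stimulate the cells; cAMP rise reported by CNG channel membrane potential dye signal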
NCOA3 inh = inhibitors of human steroid receptor coactivator 3 (SRC3) | Q9Y6Q9 | HEK293 GAL4-SRC3 luciferase reporter, luminescence | inhibition, % at 3.6 µM | 360,000 tested, 0.17% active | AID 588352;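 active means inhibition above a per-campaign cutoff, the mean of all compounds plus 3 SD, cut at about 60% in these data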;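 further: higher means less SRC3-driven luciferase light from the GAL4 reporter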
LRH-1 inv ag = suppresses constitutive activity of human LRH-1; O00482; HEK293T StAR-luciferase reporter, LRH-1 transfected, 24 h; inhibition, % at 3.6 µM; 360,000 tested, 0.13% active; AID 602396;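 active means inhibition above the mean inhibition of all tested compounds plus 3 SD, cut at about 73% in these data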
Target sequence (O00482 whole entry, looked up): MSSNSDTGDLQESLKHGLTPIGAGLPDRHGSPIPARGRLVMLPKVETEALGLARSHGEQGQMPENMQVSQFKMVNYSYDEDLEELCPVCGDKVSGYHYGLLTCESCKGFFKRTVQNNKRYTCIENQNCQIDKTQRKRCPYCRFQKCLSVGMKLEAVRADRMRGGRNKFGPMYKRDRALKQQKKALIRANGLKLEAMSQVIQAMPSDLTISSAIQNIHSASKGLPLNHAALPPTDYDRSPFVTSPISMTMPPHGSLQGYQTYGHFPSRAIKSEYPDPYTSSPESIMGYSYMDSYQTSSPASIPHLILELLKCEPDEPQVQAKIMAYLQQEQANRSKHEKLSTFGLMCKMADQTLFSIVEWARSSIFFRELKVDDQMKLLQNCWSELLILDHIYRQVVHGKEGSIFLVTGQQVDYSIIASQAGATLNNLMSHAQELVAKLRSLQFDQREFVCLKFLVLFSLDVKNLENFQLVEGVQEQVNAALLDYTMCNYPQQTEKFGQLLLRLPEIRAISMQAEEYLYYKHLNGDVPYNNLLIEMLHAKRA
SRC1 inh = inhibits human SRC1 coactivator | 360,000 tested, 0.12% active | HEK293 GAL4-SRC1 luciferase reporter, luminescence | inhibition, % at 3.6 µM | Q15788;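 active means inhibition above the campaign mean plus 3 SD, with each screening campaign given its own cutoff, cut at about 60% in these data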
GalR3 antag conf = confirmation of human galanin receptor 3 antagonists. shares compounds with GalR3 antag. HEK293 GalR3 CNG cAMP biosensor, membrane potential fluorescence; galR3 fused to GalR1 carboxy tail; challenged with forskolin and galanin at EC90. inhibition, % at 3 µM. 1,600 tested, 59% active. AID 652245;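 active means inhibition above the primary screen's cutoff, the mean inhibition of all screened compounds plus 3 SD, cut at about 13% in these data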
CNG parental = parental cell agonism counter-screen for GalR3 antagonists; activation, % at 3 µM; shares compounds with GalR3 antag; HEK293-CNG parental cells, cAMP membrane potential fluorescence; normalised: DMSO wells 0%, forskolin wells 100%; 1,600 tested, 10% active; in the data active means activation above about 1.3%
VP16 Luc counter = VP16 inhibition counter-screen for COUP-TFII; shares compounds with COUP-TFII inh; HEK293 Gal4-VP16 luciferase reporter, luminescence; inhibition, % at 8.5 µM; 2,500 tested, 25% active; AID 687007; in the data active means inhibition above about 13%
COUP-TFII conf = confirmation of human COUP-TFII (NR2F2) inhibitors. shares compounds with COUP-TFII inh. HEK293 NGFI-A luciferase reporter, luminescence. inhibition, % at 8.5 µM. 2,500 tested, 45% active. AID 687008;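 active means mean inhibition over three repeats above a set limit taken from the earlier primary screen, cut at about 38% in these data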
A number is an active result; ! = not confirmed by another sample. Rows were chosen to be rich in hits. Some 1.1% of all compounds tested hit in one or more screens of this group.

What do the screens show for `CCC(C)NS(=O)(=O)c1ccc(S(=O)(=O)N(CCc2ccc(OC)c(OC)c2)Cc2cccs2)cc1` (stereo not drawn)?
COUP-TFII inh: 58.4; NCOA2 inhibitor: inactive; GalR3 antag: 26.0; NCOA3 inh: inactive; LRH-1 inv ag: inactive; SRC1 inh: inactive; GalR3 antag conf: 56.0; CNG parental: inactive; VP16 Luc counter: inactive; COUP-TFII conf: 47.9

Results for COc1ccc(CCN(Cc2cccs2)S(=O)(=O)c2ccccc2)cc1OC ?
COUP-TFII inh: inactive; NCOA2 inhibitor: inactive

What do the screens show for `Cn1cc(-c2coc3c(C(=O)NCc4cccnc4)cccc23)cn1`?
COUP-TFII inh: inactive; NCOA2 inhibitor: inactive; GalR3 antag: inactive; NCOA3 inh: inactive; LRH-1 inv ag: inactive; SRC1 inh: inactive

Results for COc1ccc(-c2coc3c(C(=O)NCc4ccc(OC)c(OC)c4)cccc23)c(C)c1 ?
COUP-TFII inh: 78.6; NCOA2 inhibitor: inactive; GalR3 antag: 88.6; NCOA3 inh: inactive; LRH-1 inv ag: inactive; SRC1 inh: inactive; GalR3 antag conf: 103.6; CNG parental: inactive; VP16 Luc counter: inactive; COUP-TFII conf: 69.2

Results for O=C(O)C(F)=C(c1ccccc1)c1ccccc1 ?
COUP-TFII inh: inactive; NCOA2 inhibitor: inactive; GalR3 antag: inactive; NCOA3 inh: inactive; LRH-1 inv ag: inactive; SRC1 inh: inactive

Results for CCNS(=O)(=O)c1ccc(CCC(=O)N2CCN(Cc3ccccc3)CC2)cc1 ?
COUP-TFII inh: inactive; NCOA2 inhibitor: inactive; GalR3 antag: inactive; NCOA3 inh: inactive; LRH-1 inv ag: inactive; SRC1 inh: inactive

What do the screens show for `CCN(CC(=O)NCc1ccc(Cl)cc1)C(=O)Cc1ccc(OC)cc1`?
COUP-TFII inh: inactive; NCOA2 inhibitor: inactive; GalR3 antag: inactive; NCOA3 inh: inactive; LRH-1 inv ag: inactive; SRC1 inh: inactive

What do the screens show for `CN(C)c1ccc(CC(=O)N2CCCC(c3cc(C(=O)Nc4ccc(C(C)(C)C)cc4)no3)C2)cc1` (stereo not drawn)?
COUP-TFII inh: 64; NCOA2 inhibitor: inactive; GalR3 antag: 49; NCOA3 inh: inactive; LRH-1 inv ag: inactive; SRC1 inh: inactive; GalR3 antag conf: 109; CNG parental: inactive; VP16 Luc counter: 14; COUP-TFII conf: 61

How did Cc1ccc(S(=O)(=O)NCc2ccncc2)c(C)c1C do in these assays?
COUP-TFII inh: 68.4; NCOA2 inhibitor: inactive; GalR3 antag: 85.9; NCOA3 inh: inactive; LRH-1 inv ag: inactive; SRC1 inh: inactive; GalR3 antag conf: 110.6; CNG parental: inactive; VP16 Luc counter: inactive; COUP-TFII conf: 56.8

What do the screens show for `COc1ccccc1-n1c(-c2ccccc2)c[n+]2c1CCc1ccccc1-2`?
COUP-TFII inh: 70.6; NCOA2 inhibitor: inactive; GalR3 antag: 52.8; NCOA3 inh: 74.0!; LRH-1 inv ag: inactive; SRC1 inh: inactive; GalR3 antag conf: 67.9!; CNG parental: 1.6; VP16 Luc counter: 18.5!; COUP-TFII conf: 63.2

What do the screens show for `O=S(=O)(c1ccccc1)N1CCC(N2CCCCCC2)CC1`?
COUP-TFII inh: inactive; NCOA2 inhibitor: inactive; GalR3 antag: inactive; NCOA3 inh: inactive; LRH-1 inv ag: inactive; SRC1 inh: inactive

What do the screens show for `CN(C)CC(C)(C)CNCc1cc(=O)oc2ccc3ccccc3c12`?
COUP-TFII inh: inactive; NCOA2 inhibitor: inactive; GalR3 antag: inactive; NCOA3 inh: inactive; LRH-1 inv ag: inactive; SRC1 inh: inactive

Results for O=C(c1cccc(S(=O)(=O)N2CCN(c3ccc(F)cc3)CC2)c1)N1CCCC(C(F)(F)F)C1 (stereo not drawn) ?
COUP-TFII inh: 63; NCOA2 inhibitor: inactive; GalR3 antag: 99; NCOA3 inh: inactive; LRH-1 inv ag: inactive; SRC1 inh: inactive; GalR3 antag conf: 95; CNG parental: inactive; VP16 Luc counter: inactive; COUP-TFII conf: 45

How did COc1cc(CC2COC(=O)C2(O)Cc2ccc(O)c(OC)c2)ccc1O (stereo not drawn) do in these assays?
COUP-TFII inh: 53; NCOA2 inhibitor: inactive; GalR3 antag: 48; NCOA3 inh: inactive; LRH-1 inv ag: inactive; SRC1 inh: inactive; GalR3 antag conf: inactive; CNG parental: inactive; VP16 Luc counter: inactive; COUP-TFII conf: inactive

Results for c1ccc(CC2CCN(c3ncnc4sccc34)CC2)cc1 ?
COUP-TFII inh: 55; NCOA2 inhibitor: inactive; GalR3 antag: 70; NCOA3 inh: inactive; LRH-1 inv ag: inactive; SRC1 inh: inactive; GalR3 antag conf: 88; CNG parental: inactive; VP16 Luc counter: inactive; COUP-TFII conf: 53

What do the screens show for `O=C(Nc1ccc(S(=O)(=O)N2CCCC2)cc1)c1ccc(CN2CCc3ccccc3C2)cc1`?
COUP-TFII inh: 77; NCOA2 inhibitor: inactive; GalR3 antag: 96; NCOA3 inh: inactive; LRH-1 inv ag: inactive; SRC1 inh: inactive; GalR3 antag conf: 105; CNG parental: inactive; VP16 Luc counter: inactive; COUP-TFII conf: 71

Results for Cc1cccc2sc(NC(=O)[C@@H]3CCCN3C(=O)c3cccs3)nc12 ?
COUP-TFII inh: inactive; NCOA2 inhibitor: inactive; GalR3 antag: inactive; NCOA3 inh: inactive; LRH-1 inv ag: inactive; SRC1 inh: inactive

Results for Cc1ccc(C(=O)NC2CCCc3c2cnn3-c2ccc(F)cc2F)cn1 (stereo not drawn) ?
COUP-TFII inh: 56; NCOA2 inhibitor: inactive; GalR3 antag: 97; NCOA3 inh: inactive; LRH-1 inv ag: inactive; SRC1 inh: inactive; GalR3 antag conf: 110; CNG parental: inactive; VP16 Luc counter: inactive; COUP-TFII conf: 59

How did CCSc1nnc(-c2sc3nnc(-c4ccccc4)c(-c4ccccc4)c3c2N)o1 do in these assays?
COUP-TFII inh: inactive; NCOA2 inhibitor: inactive; GalR3 antag: inactive; NCOA3 inh: inactive; LRH-1 inv ag: inactive; SRC1 inh: inactive

What do the screens show for `O=C(Nc1ccc(Oc2cccnc2)nc1)c1ccc(C(F)(F)F)cc1`?
COUP-TFII inh: 66.0; NCOA2 inhibitor: inactive; GalR3 antag: 76.7; NCOA3 inh: inactive; LRH-1 inv ag: inactive; SRC1 inh: inactive; GalR3 antag conf: 61.4; CNG parental: inactive; VP16 Luc counter: inactive; COUP-TFII conf: 38.5
